# Screens: PubChem BioAssay, Broad Institute
# RAD52 inh – blocks human RAD52 DNA annealing; P43351; recombinant RAD52 DNA annealing, FRET fluorescence; inhibition, % at 18.7 µM; 0.46% of 360,000 active; AID 651710;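 active means every replicate showing at least 50% inhibition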
# MLL AF4-AF9 inh – MLL-AF4/AF9 protein interaction inhibition; P42568; AlphaScreen, biotin-AF4 peptide binding to FLAG-AF9; inhibition, % at 10 µM; 0.47% of 350,000 active;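 active means every replicate reaching a set inhibition limit, whatever the replicate mean, cut at about 25% in these data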;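 further: 0% = plate neutral control median and 100% = total signal loss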
# NSD2 inh – NSD2 (human) methyltransferase inhibition. O96028. inhibition, % at 12.5 µM. AID 743445. 0.54% of 310,000 active. NSD2 peptide methylation, AlphaScreen, 120 min; in the data active means inhibition above about 50%
# Target sequence (O96028 whole entry, looked up): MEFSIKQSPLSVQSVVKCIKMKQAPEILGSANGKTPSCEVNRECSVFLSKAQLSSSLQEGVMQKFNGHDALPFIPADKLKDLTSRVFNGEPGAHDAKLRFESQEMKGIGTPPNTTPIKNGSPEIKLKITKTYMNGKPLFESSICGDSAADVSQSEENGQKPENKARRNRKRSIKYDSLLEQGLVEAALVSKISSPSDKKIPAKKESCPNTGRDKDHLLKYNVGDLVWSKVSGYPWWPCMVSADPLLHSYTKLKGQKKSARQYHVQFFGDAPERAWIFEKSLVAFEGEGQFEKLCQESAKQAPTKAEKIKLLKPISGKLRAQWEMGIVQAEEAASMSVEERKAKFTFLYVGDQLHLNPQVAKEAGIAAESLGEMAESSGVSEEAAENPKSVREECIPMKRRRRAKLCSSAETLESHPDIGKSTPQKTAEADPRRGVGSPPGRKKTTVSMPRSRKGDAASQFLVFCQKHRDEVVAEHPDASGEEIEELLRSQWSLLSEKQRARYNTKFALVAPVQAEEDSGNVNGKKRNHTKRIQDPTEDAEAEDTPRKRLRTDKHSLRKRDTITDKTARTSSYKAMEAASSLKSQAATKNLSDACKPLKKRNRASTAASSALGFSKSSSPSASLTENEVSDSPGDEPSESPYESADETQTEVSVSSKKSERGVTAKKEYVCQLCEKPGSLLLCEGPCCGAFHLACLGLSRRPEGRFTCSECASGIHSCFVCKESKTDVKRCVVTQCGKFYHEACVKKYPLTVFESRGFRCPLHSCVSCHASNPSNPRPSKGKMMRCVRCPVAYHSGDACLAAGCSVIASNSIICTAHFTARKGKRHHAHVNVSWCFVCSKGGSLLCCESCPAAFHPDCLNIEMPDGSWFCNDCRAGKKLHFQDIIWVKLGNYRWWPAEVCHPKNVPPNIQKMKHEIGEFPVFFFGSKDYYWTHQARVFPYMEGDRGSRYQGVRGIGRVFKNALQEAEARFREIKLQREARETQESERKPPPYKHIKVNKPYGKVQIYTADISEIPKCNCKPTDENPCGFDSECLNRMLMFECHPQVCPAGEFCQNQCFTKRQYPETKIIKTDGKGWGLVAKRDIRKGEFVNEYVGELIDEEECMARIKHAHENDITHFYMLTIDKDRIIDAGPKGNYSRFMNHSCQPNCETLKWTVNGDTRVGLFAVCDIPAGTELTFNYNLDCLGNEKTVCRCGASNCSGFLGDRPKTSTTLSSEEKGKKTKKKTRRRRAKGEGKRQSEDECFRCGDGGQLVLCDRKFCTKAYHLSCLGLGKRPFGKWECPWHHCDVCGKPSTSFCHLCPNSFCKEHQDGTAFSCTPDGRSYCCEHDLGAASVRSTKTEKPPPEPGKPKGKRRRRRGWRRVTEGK
# Ecoli rRNA inh – inhibitors of bacterial rRNA selective over humanized ribosomes | E. coli WT GFP vs humanized-ribosome RFP mutants, fluorescence, 24 h; active compounds read low; DMSO median 0, no signal -100 | GFP signal change (wild-type ribosome), % (concentration not given with the values) | 1.6% of 350,000 active;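 active means significant combined selectivity score with lowered wild-type GFP, culture density cut under 30%, mutant RFP and density less affected; inactive means any of these conditions unmet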
# Casp6 inh – inhibitors of human caspase-6; P55212; purified caspase-6, Z-VEID-R110 cleavage fluorescence; inhibition, % at 12.5 µM; 0.53% of 350,000 active; AID 686996;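 active means mean inhibition across replicates at least about 35%, with every replicate also reaching that limit, limit read from the data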;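 further: 0% = median of neutral control wells and 100% = no fluorescence left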
# AlphaScreen art – AlphaScreen assay artifact in NSD2 counter-screen; shares compounds with NSD2 inh; AC35, µM (series often up to 10 µM), for the others: at the top dose activity change, negative = signal loss; 9.4% of 1,500 active; AlphaScreen artifact counterscreen, preloaded methylated H4 peptide; call rule not given here
# * = called active by the depositor; . = no result given. Shown are actives, neighbours in structure and some others; about 2.5% of the full set was active somewhere.
SMILES,RAD52 inh,MLL AF4-AF9 inh,NSD2 inh,Ecoli rRNA inh,Casp6 inh,AlphaScreen art
Nc1cc(S(=O)(=O)O)cc2ccc(S(=O)(=O)O)cc12,-27,-6,102*,10,57*,0%
Nc1nc(O)c(Sc2ccccc2[N+](=O)[O-])c(=O)[nH]1,5,8,54*,4,8,-6%
O=C(O)CN1C(=O)/C(=C\c2cc(Br)ccc2OCc2ccc(F)cc2)SC1=S,-29,-7,104*,-27,39*,-11%
CN1C[C@H]2[C@@H](c3ccccc31)[C@@H](CO)N2C(=O)Nc1ccccc1Cl,-6,0,.,-1,-1,.
C[C@@H]1CCCCO[C@@H](CN(C)S(=O)(=O)c2cccs2)[C@H](C)CN([C@H](C)CO)C(=O)c2cc(NC(=O)Nc3ccccc3)ccc2O1,36,3,.,0,-1,.
O=[N+]([O-])c1ccccc1-c1ccc(C(=S)N2CCCC2)o1,1,10,65*,4,11,-9%
O=C1C=C(Nc2ccccc2O)c2ccccc2C1=O,-18,16,94*,-30,41*,-1%
Cc1cc(C(=O)COc2cccc(-n3cnnn3)c2)c(C)n1-c1ccccc1,.,.,56*,.,.,-1%
Cc1nn2c3ccccc3n(CCN3CCCCC3)c2nc1=O,.,.,110*,.,.,-5%
CCOC(=O)C(CCCP(=O)(c1ccccc1)c1ccccc1)(NC(C)=O)C(=O)OCC,-6,-15,60*,10,-1,-5%
CC(C)NC(=O)Nc1cccc2c1O[C@H](CN(C)S(=O)(=O)c1cccs1)[C@@H](C)CN([C@@H](C)CO)C2=O,.,.,.,2,.,.
COc1cc2sc(C)nc2c2ccccc12,4,-8,64*,-5,40*,-1%
O=C(Cc1ccc(Br)cc1)Nc1ncc([N+](=O)[O-])s1,-13,-1,50*,.,2,0%
C[C@H](CO)N1C[C@H](C)[C@H](CN(C)C(=O)Nc2ccc(F)cc2)Oc2ccc(N(C)C)cc2C1=O,-7,2,.,-3,0,.
CC1CCN(C(=O)CN(Cc2ccc(Cl)cc2)S(C)(=O)=O)CC1,-6,0,62*,-15,2,-8%
COc1ccccc1/C=N/Nc1cc(C)nc(N2CCOCC2)n1,-3,2,57*,.,1,0%
CCOC(=O)c1c2c(n(Cc3ccccc3)c1C)C(=O)C(=O)c1ccccc1-2,-4,5,63*,-42,12,9.3µM*
COc1ccc2c3c(cccc13)N(C)N=C2C,.,.,72*,.,.,3%
COc1ccc2c3c(n(C)c2c1)[C@@H](CO)N(C(=O)c1ccncc1)CC31CN(S(C)(=O)=O)C1,.,3,.,0,.,.
Cn1c(=O)[nH]c(=O)c2c1nc(CN1CCOCC1)n2CCc1ccccc1,.,.,18,.,.,.
C[C@@H]1CN([C@@H](C)CO)C(=O)Cc2cc(NC(=O)Nc3ccc4c(c3)OCO4)ccc2O[C@H]1CN(C)Cc1ccc(C(=O)O)cc1,7,2,.,3,3,.
CCN1[C@@H]2c3ccc(-c4ccccc4)c(=O)n3C[C@H]1[C@H](CO)[C@H]2C(=O)NCc1ccccc1,1,0,.,-1,1,.
C[C@H](CO)N1C[C@H](C)[C@@H](CN(C)C(=O)c2ccccc2)OCCCC[C@H](C)Oc2ccc(NS(=O)(=O)c3ccccc3)cc2C1=O,-6,-2,.,-2,0,.
COc1ccc(S(=O)(=O)NCCc2ccco2)cc1OC,-29,-3,1,7,1,.
COc1ccc(S(=O)(=O)N(C)C[C@H]2OCCCC[C@@H](C)Oc3ccc(NS(=O)(=O)c4cn(C)cn4)cc3C(=O)N([C@@H](C)CO)C[C@H]2C)cc1,12,-1,.,-4,2,.
SMILES,RAD52 inh,MLL AF4-AF9 inh,NSD2 inh,Ecoli rRNA inh,Casp6 inh,AlphaScreen art
CC(=O)N(C)C[C@@H]1Oc2ncc(-c3ccc(C)cc3)cc2C(=O)N([C@@H](C)CO)C[C@@H]1C,8,-3,.,2,-3,.
CCOC(=O)c1c(C)c(C(=O)NCCOC)c(C)n1CC,-17,5,-8,7,1,.
COc1ccc(S(=O)(=O)Nc2ccc3c(c2)C(=O)N([C@H](C)CO)C[C@@H](C)[C@@H](CN(C)S(=O)(=O)c2ccc(F)cc2)OCCCC[C@H](C)O3)cc1,-38,-3,.,-2,2,.
C=CCOCC(O)Cn1c(N2CCCC2)nc2c1c(=O)n(C)c(=O)n2C (centres undefined),-7,2,53*,18,-3,0%
O=C(CNc1ccc(F)cc1)N/N=C/c1c(O)ccc2ccccc12,-36,-1,70*,-36,3,1%
COc1ccc(CNC(=O)CCCn2nc(C)c([N+](=O)[O-])c2C)cc1OC,-9,-1,86*,-3,-3,8%
O=C(CCN1CCOCC1)NCC1COc2ccccc2O1 (centres undefined),.,.,56*,.,.,-2%
CNS(=O)(=O)c1cc(NC(=O)CCCNC(=O)c2ccc(Cl)cc2)ccc1C,-16,7,67*,-4,-3,-6%
CC(C)(C)Cc1nc2ccccc2n1CCc1ccccc1,.,.,-3,.,.,.
CO[C@H]1CN(C)C(=O)c2ccc(NC(=O)C3CC3)cc2OC[C@@H](C)N(C(=O)NC(C)C)C[C@H]1C,3,0,.,4,2,.
CCC(=O)N1CCN(c2ccc(Cl)cc2NC(=O)c2ccc(Br)o2)CC1,.,.,119*,.,.,-8%
C[C@H](CO)N1C[C@H](C)[C@@H](CN(C)Cc2ccncc2)Oc2cc(C#CC(C)(C)O)ccc2S1(=O)=O,-8,0,.,-4,3,.
CC(=O)c1cc(O)c2ccccc2c1O,-31,5,79*,16,38*,-5%
CCC1Cc2c(nc(N)c3c(N)nc(N4CCOCC4)c(C#N)c23)O1 (centres undefined),-11,-1,82*,-8,2,-2%
Cc1ccc(S(=O)(=O)N2CCN(Cc3ccccc3)CC2)cc1,-12,0,30,-1,1,.
CC1(C)COC(c2cc([N+](=O)[O-])ccc2Cl)=N1,.,.,0,.,.,.
c1ccc(-c2cc(-c3ccccc3)n3ncnc3n2)cc1,-2,-2,50*,-19,3,-1%
CN(C)c1cc(Cl)c2nonc2c1N,-21,2,104*,6,99*,1%
CN(Cc1c(O)ccc2c1oc(=O)c1ccccc12)C1CCCCC1,.,.,75*,.,.,2%
c1coc(CNCCCN2CCOCC2)c1,.,.,56*,.,.,-4%
O=C(O)c1cc(N2C(=O)C=CC2=O)cc(N2C(=O)C=CC2=O)c1,-11,-12,88*,7,61*,-8%
Cc1ccc(-c2cnc3c(c2)C(=O)N([C@@H](C)CO)C[C@H](C)[C@@H](CN(C)CC2CCCC2)O3)cc1,2,2,.,7,6,.
C[C@H]1CN([C@@H](C)CO)C(=O)c2cc(NC(=O)Nc3ccc(C(F)(F)F)cc3)ccc2O[C@@H]1CN(C)Cc1ccc(-c2ccccc2)cc1,-9,-1,.,9,1,.
Cc1ccc(OCc2cnc(Cl)s2)c(C)c1,-4,3,52*,3,1,0%
